Screens from PubChem.
An excerpt weighted towards active compounds, which were near 6.5% of everything screened.
HepG2 viability = counter-screen for TGF-b inhibitors: cytotoxicity in HepG2 cells | HepG2 CAGA-GFP viability, ATP luminescence, 18 h | Potency, µM (doses to about 46.1 µM), most hits filed as cytotoxic | 410,000 compounds, 0.76% hits
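HepG2 CAGA-GFP cells (1000/well, DMEM with 1% FBS) received compound, then TGF-beta at 500 pg/mL final, and were incubated 18 hours at 37 degrees C. Viability was read by CellTiter-Glo luminescence. Media-only wells were set as complete cell-killing and DMSO as no toxicity.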
HT1080 IDH1KD tx = toxicity to HT-1080 IDH1 knockdown cells (counter line); HT-1080 IDH1 knockdown viability, ATP luminescence, 48 h; Potency, µM (top dose mostly 46.1 µM), usual class: cytotoxic; 360,000 compounds, 2% hits
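Viability of IDH1-knockdown HT-1080 fibrosarcoma cells was assessed by CellTiter-Glo after 48 h at 37 °C with titrated compound; concentration-effect curves were classified by fit quality and response size.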
IL1B secr inh = inhibitors of inflammasome signaling (IL-1 beta secretion) | activity change, % at 57.5 µM | THP-1 LPS/ATP IL-1B secretion, AlphaLISA, 16 h; hits give low values | 360,000 compounds, 4.7% hits; in the data active = activity change below about -50%; inconclusive = mostly about -30% to -49%
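Secreted IL-1B measured by AlphaLISA bead assay after 16 h compound exposure of THP-1 cells; compounds (final up to 57.5 uM) added 1 h before LPS (250 ng/mL) and ATP (1.25 mM) stimulation; lower signal means less secretion.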
HT1080NT lethal = kills 2HG-producing HT-1080-NT fibrosarcoma cells | HT-1080-NT fibrosarcoma viability, CellTiter-Glo ATP luminescence, 48 h | Potency, µM (series often up to 46.1 µM), actives largely listed as cytotoxic | 360,000 compounds, 1.6% hits | AID 686970;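 also: NT is the 2HG producing partner of a matched IDH1 knockdown line; nearly all actives have a fitted effect of over 55% in size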
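A 48-hour cytotoxicity screen used HT-1080-NT cells plated 2 hours before compound delivery. ATP-based CellTiter-Glo luminescence measured viability, normalized to DMSO and no-cell controls.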
TGFb SMAD3 inh = inhibitors of TGF-b signaling; HepG2 CAGA-GFP TGF-b/SMAD3 reporter, GFP fluorescence, 18 h; TGF-beta stimulated, 500 pg/mL final; Potency, µM (top dose mostly 46.1 µM), usual class: inhibitors; 410,000 compounds, 1.2% hits; AID 588855; also: nearly all actives have a fitted effect of over 65% in size
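Inhibition was scored as loss of TGF-beta-induced (500 pg/mL final, 18 hours, 37 degrees C) GFP in HEPG2 cells carrying a CAGA-GFP reporter, in DMEM with 1% FBS. Well GFP was summed per cell; Activity was normalised to unstimulated and stimulated DMSO wells, then concentration-response fitting.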
Giardia killer = Giardia lamblia killing; Giardia lamblia trophozoite viability; activity change, % at 7.66 µM, hits read low; 340,000 compounds, 0.15% hits; in the data active = activity change below about -80%; inconclusive = between about -30% and that limit;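 also: parasites exposed to compound for two days anaerobically before the ATP read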
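ATP-content bioluminescence gauges trophozoite survival. Cells (100/well) receive compound and incubate anaerobically for 48 hrs at 37 deg C; detection reagent follows for 15-30 min at room temperature.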
Numbers stand for hits; i = inactive; ? = inconclusive; nt = not tested or not shown; + = active, no number. Unless noted, calls follow the shape of the dose curve; as a rule, active = well fitted curve in the direction sought with a large enough effect; inconclusive = small, poorly fitted or top-dose-only effect, or another doubt; inactive = no such curve, though single readings can be large; an effect the other way counts as inactive or inconclusive.

SMILES | HepG2 viability | HT1080 IDH1KD tx | IL1B secr inh | HT1080NT lethal | TGFb SMAD3 inh | Giardia killer
CC1CCCC(NC(=O)CSc2ccc(F)cc2)C1C (configuration not stated) | i | i | i | i | i | i
COc1ccc(Nc2nc(N)nc(CN3CCOCC3)n2)cc1 | i | i | i | i | i | i
COc1cccc(NC(=O)Cn2c(-c3cncs3)nc3ccccc32)c1 | i | i | i | i | i | i
O=C(c1ccc(NS(=O)(=O)c2ccc(F)cc2)cc1)N1CCN(c2ccccc2O)CC1 | i | i | i | i | i | i
N#C/C(=C\c1ccc(N2CCOCC2)c([N+](=O)[O-])c1)c1nc2ccccc2[nH]1 | i | i | -104 | i | i | i
CCCSCCCNC(=O)C1CCCN(C(=O)c2cnn(-c3ccccc3)c2-n2cccc2)C1 (configuration not stated) | i | nt | nt | nt | 15.8µM | nt
CCC(C)C(NC(=O)OCc1ccccc1)C(=O)NC(Cc1ccc(O)cc1)C(=O)OC (configuration not stated) | i | i | i | i | i | i
CC(C)CC1NC(=S)N(Cc2ccccc2)C1=O (configuration not stated) | i | ? | i | ? | 5µM | i
C=CCn1c(SCc2cc(C(C)=O)ccc2OCC)nc2ccccc2c1=O | i | 2.3µM | i | ? | ? | i
COc1cccc(C=NNc2nnc(NN=Cc3cccc(OC)c3OC)c3ccccc23)c1OC | i | i | -63 | i | ? | i
COc1ccc(CCC(=O)Nc2cc([N+](=O)[O-])ccc2OC)cc1 | i | i | i | i | i | i
COc1ccc(C2C(C(N)=O)=C(C)Nc3ncnn32)cc1 (configuration not stated) | i | i | i | i | i | i
COc1ccc(C2=CC(=O)CC(c3ccc(OC)cc3)C2)cc1 (configuration not stated) | i | i | i | i | i | i
C=C(C)C(=O)Oc1ccc(N2C(=O)[C@@H]3C4C=CC(C4)[C@@H]3C2=O)cc1 | i | i | -99 | i | i | i
COc1cccc(OC)c1C(=O)NCCN1CCN(C(=O)c2c(OC)cccc2OC)CC1 | i | i | i | i | i | i
O=C(CC1Sc2ccccc2NC1=O)NNc1ccc(F)cc1 (configuration not stated) | i | 7.3µM | i | ? | i | i
COc1cccc(CCNC(=O)CC2C(=O)NCCN2CC(C)(C)C)c1 (configuration not stated) | i | i | i | i | i | i
O=C(N/N=C/c1coc2ccc(Cl)cc2c1=O)c1cc(O)cc(O)c1 | i | i | i | i | i | i
COc1ccccc1C(=O)Nc1nnn(C)n1 | i | i | i | i | i | i
O=C(C(Br)=Cc1ccccc1)c1ccccc1 | i | ? | -110 | 5.8µM | 10µM | i
O=C(Cc1nn[nH]n1)Nc1cc(Cl)cc(Cl)c1 | i | i | i | i | i | i
O=C(Nc1ccc(F)cc1)C(Sc1nc2ccccc2[nH]1)c1ccccc1 (configuration not stated) | i | ? | -54 | ? | ? | i
CC(NCCC(Cc1ccccc1)c1ccco1)c1ccccc1 (configuration not stated) | i | i | -59 | i | i | i
O=c1oc2ccccc2cc1-c1cn2ccccc2n1 | i | 23µM | i | 26µM | i | ?
CCCCCCCC/C=C\CCCCCCCC(=O)NCCc1ccc(O)c(O)c1 | i | 23µM | ? | 4.6µM | ? | i
SMILES | HepG2 viability | HT1080 IDH1KD tx | IL1B secr inh | HT1080NT lethal | TGFb SMAD3 inh | Giardia killer
O=C(Nc1ccc(Cl)cc1)C1Cc2c(-c3cccc(F)c3)ccnc2O1 (configuration not stated) | i | ? | -64 | ? | ? | nt
O=c1c2c3c(sc2nc(N2CCNCC2)n1CCc1ccccc1)CCCCC3 | i | i | -55.3 | i | i | i
Clc1ccc(-c2nnc(NCc3ccccc3)c3ccccc23)cc1 | i | ? | -94 | ? | ? | i
COc1ccc2c(c1)[C@H]1[C@H](CO2)[C@H](c2ccccc2)[C@]2(C)C(=O)Nc3ccc(Cl)cc3C(=O)N12 | i | i | -54 | i | i | i
CSc1ccc(C2c3c(oc4cc(C)cc(C)c4c3=O)C(=O)N2Cc2ccco2)cc1 (configuration not stated) | i | nt | nt | nt | i | nt
CCCCCCSc1cccc(-c2nc3ccc(Cl)cn3c2NCc2ccccc2)c1 | i | i | i | i | i | i
O=c1cc(C(Cl)(Cl)Cl)oc2c1ccc1ccccc12 | i | 12µM | -73 | 16µM | i | i
CCOC(=O)c1ccc(NC(=S)NN2CCOCC2)cc1 | i | i | i | i | i | i
Cc1[nH]n(-c2ccccc2)c(=O)c1/C=N/NC(=O)c1cccc(F)c1 | 16µM | 7.3µM | i | 10µM | ? | i
Cc1[nH]c2ccccc2c1/C=C/c1ccc2ccccc2n1 | 10µM | nt | nt | nt | i | nt
CS(=O)(=O)c1ccc(C(=O)OCC(=O)NC(=O)NC2CCCCC2)cc1[N+](=O)[O-] | 6.31µM | nt | nt | nt | 4.47µM | i
COc1ccc(/C=N/NC(=O)C[n+]2ccccc2)c(OC)c1 | i | i | i | i | i | i
Cc1cccc(N2CCN(S(=O)(=O)c3ccc4c(c3)NC(=O)C(C)S4)CC2)c1C (configuration not stated) | i | ? | i | ? | 15.8µM | i
CCCCC[C@@H](/C=C/C1C(=O)C=C[C@H]1C/C=C\CCCC(=O)O)OC(C)=O (some centres not stated) | i | i | -77 | i | ? | i
Fc1ccc(C(c2nnnn2C2CCCCC2)N2CCCC2)cc1 (configuration not stated) | i | i | i | i | i | i
CCOC(=O)/C=C/C(=O)Nc1ccc(S(=O)(=O)N(C)c2ccccc2)cc1 | i | 21µM | -110 | ? | ? | i
Cc1cc(S(=O)(=O)N2CCCC2)ccc1OCC(=O)Nc1ccc(C(N)=O)cc1 | i | i | i | i | i | i
CN(CC(=O)Nc1ccccc1Cl)C(=O)CSC(=S)N1CCCC1 | i | i | i | i | i | i
CCOC(=O)Cc1csc(SC(C)C(=O)Nc2ccc(NC(C)=O)cc2)n1 (configuration not stated) | i | i | i | i | i | i
O=C(COC(=O)/C=C/c1ccc(F)cc1)NC1CCCC1 | i | i | i | i | i | i
CC[N+](C)(C(=O)O)/C(=C\c1ccccc1)c1ccnc2ccccc12 (configuration not stated) | i | nt | nt | nt | i | nt
